According to PubChem BioAssay AID1159580 (chemical genetic matrix, 2015):
The campaign covered roughly 5,500 compounds. About 2,000 (36%) were called active. Inconclusive results (about 18%) are left out. Rule as the data show it: active = normalized growth mostly below about 0.91 (no sharp cut-off); inconclusive = no clear call, values can overlap the other calls; inactive = mostly above about 0.92. The list shows a part of the results.

Experiment: chemical genetic growth profiling, strain panel (AID 1159580);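 also: tested at 20 µM; growth read once vehicle control cultures reached saturation at 30 °C; 1 = growth at the plate median or of vehicle wells; lower values mean less growth of the strain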
Conditions: S. cerevisiae deletion strains, growth OD

Measured: normalized growth

CC(=O)c1c(O)c(C)c(O)c(Cc2c(O)c3c(c(C(=O)/C=C/c4ccccc4)c2O)OC(C)(C)C=C3)c1O
inactive: locus YAL013W, strain DEP1, active compounds read low 0.909 | locus YAL040C, strain CLN3, active compounds read low 1 | locus YDR363W, strain ESC2, active compounds read low 0.999 | locus YER002W, strain NOP16, active compounds read low 1.06 | locus YGR078C, strain PAC10, active compounds read low 0.989 | locus YGR229C, strain SMI1, active compounds read low 0.876 | locus YNL153C, strain GIM3, active compounds read low 0.857 | locus YNL175C, strain NOP13, active compounds read low 1.06 | locus YNL197C, strain WHI3, active compounds read low 1.01 | locus YNL224C, strain SQS1, active compounds read low 1.01 | locus YOR083W, strain WHI5 (second series), active compounds read low 0.898
active: locus YCL061C, strain MRC1 (second series), active compounds read low 0.917 | locus YDR150W, strain NUM1, active compounds read low 0.883 | locus YJR075W, strain HOC1, active compounds read low 0.877 | locus YMR307W, strain GAS1, active compounds read low 0.877 | locus YPL055C, strain LGE1, active compounds read low 0.881 | locus YPL241C, strain CIN2, active compounds read low 0.902
